From PubChem BioAssay AID652208 (Broad Institute, 2013)
Measured potencies and affinities stand elsewhere. The source made the active and inactive calls.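 How the source made its calls: active means Loss of cell signal with fitted half-effect dose at or below twice the top valid tested dose; inconclusive means Poor fit, or flat fit from -70 to -30 percent; inactive means Half-effect above limit, rising signal, or flat within 30 percent.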

Experiment: viability loss in HEK293T cells – cell-based, cherry-picks, cytotoxicity control for HIV Vif inhibitor project, dose response (AID 652208)
Settings: CellTiter-Glo luminescence, 24 h; series mostly up to 26 µM
For `CCOc1ccc(C(=O)c2cc([N+](=O)[O-])ccc2N2CCOCC2)cc1`, the outcome was “inactive”. For `Cc1ccc(C(C)C)c(OCC#CCN2CCOCC2)c1`, the outcome was “inactive”. For `NCCCC[C@H](N[C@@H](CCc1ccccc1)C(=O)O)C(=O)N1CCC[C@H]1C(=O)O`, the outcome was “inactive”. For `COc1ccc(NC(=O)Cn2nnc(C(=O)Nc3ccccc3C)c2N)cc1`, the outcome was “inactive”. With `CCc1nn(-c2cc(Oc3cccc4ccccc34)nc(-c3ccccc3)n2)c(N)c1C#N` the outcome was “inactive”. With `COc1ccccc1CNC(=O)CSC1=NCCS1` the outcome was “inactive”. For `Cc1ccc(Nc2cc(=O)[nH]c(=O)[nH]2)cc1C`, the outcome was “inactive”. With `CNC(=O)COc1ccccc1C(=O)Nc1ccc2c(c1)oc1ccccc12` the outcome was “inactive”. With `Cc1ccc2c(COC(=O)c3ccccc3OC(F)F)cc(=O)oc2c1` the outcome was “inactive”. With `CCCOc1ccc(C(O)(CCC)CCN2CCCCC2)cc1` (configuration not stated) the outcome was “inactive”. With `CCc1cccc2cc3c(N)c(C(=O)Nc4ccc(S(=O)(=O)N5CCCC5)cc4)sc3nc12` the outcome was “inactive”. With `COc1ccc2c(CC(=O)Nc3ccccc3OC)coc2c1` the outcome was “inactive”. With `COCCN(C(=O)COC(=O)Cc1ccc(Cl)cc1)c1c(N)n(Cc2ccccc2)c(=O)[nH]c1=O` the outcome was “inactive”. For `O=C(CCc1ccccc1)Nc1ccccc1`, the outcome was “inactive”. For `Cc1cccc(C)c1NC(=O)COc1ccc2c(C)c(Cc3ccccc3)c(=O)oc2c1C`, the outcome was “inactive”. For `CCc1ccc(N2C(=O)/C(=C/c3cccs3)N(CC(=O)OC)C2=S)cc1`, the outcome was “inactive”. For `CCN(CC)C1Oc2cc3c(cc2C(c2cc(OC)c(OC)c(OC)c2)C1C)OCO3` (configuration not stated), the outcome was “inactive”. For `COc1ccc2cc(CCNS(=O)(=O)c3ccc(NC(C)=O)cc3)c(=O)[nH]c2c1`, the outcome was “inactive”. For `CCC(=O)N(CCC1(C(C)C)CCOC(C)(C)C1)Cc1ccco1` (configuration not stated), the outcome was “inactive”. In the case of `Nc1nc(-c2ccc3ccccc3c2)cs1`, the outcome is reported as “inactive”. For `CCN(CC)c1ccc2cc(-c3nnc(-c4ccccc4)o3)c(=O)oc2c1`, the outcome was “inactive”. For `COc1cccc(NC(=O)NC2(C(F)(F)F)Oc3ccccc3O2)c1`, the outcome was “inactive”. In the case of `O=C1/C(=C/c2ccc(N3CCCC3)cc2)NC(=S)N1C1CC1`, the outcome is reported as “inactive”. For `CCCCN1C(=O)/C(=C/C=C2\Oc3ccccc3N2CC)SC1=S`, the outcome was “inactive”. With `COc1ccc(C(=O)NCc2oc(-c3ccccc3)cc2C(=O)O)cc1` the outcome was “inactive”. With `Cc1cc(S(=O)(=O)N2CCOCC2)ccc1OCC(=O)NCCN1CCOCC1` the outcome was “inactive”. In the case of `COc1ccc(-c2cc(C(=O)Nc3ccc4c(c3)OCO4)no2)cc1`, the outcome is reported as “inactive”. For `CC(C)CC(=O)Nc1ccc(-c2nnn(CC(=O)NCc3ccco3)n2)cc1`, the outcome was “inactive”. With `CCCCOc1ncnc2c1[nH]c1ccccc12` the outcome was “inactive”. For `O=C(NCc1ccccn1)c1ccc(Cn2c(=S)[nH]c3ccc(Br)cc3c2=O)cc1`, the outcome was “inactive”. With `NS(=O)(=O)c1ccc(-c2ccc(/C=C3\SC(=O)NC3=O)o2)cc1` the outcome was “inactive”. In the case of `CCN1CCc2c(sc(N)c2C(N)=O)C1`, the outcome is reported as “inactive”. For `CC1Cc2ccccc2N1C(=O)COC(=O)c1ccccc1NCCO` (configuration not stated), the outcome was “inactive”. For `CCOC(=O)c1c(C)[nH]c(-c2csc(N)n2)c1C`, the outcome was “inactive”. In the case of `COc1ccc(-c2csc(-c3cccnc3)n2)cc1C`, the outcome is reported as “inactive”. For `CCOc1ccc(Nc2nc3c(C)cccc3cc2C#N)cc1`, the outcome was “inactive”. For `Cc1ccc(S(=O)(=O)NC(=O)Nn2c(C)nnc2C)cc1`, the outcome was “inactive”.
